Reference: PubChem BioAssay

Assay: HepG2 liver cancer cell viability effects, profiling panel, resazurin fluorescence, 24 h, PK04 Diversity Set (AID 1172); note: test concentration not given here
Settings: higher = more signal

Q: Which z-score does the source give for COc1ccc(NC(=O)O[C@H]2[C@@H]3OC(=O)[C@H](Cc4cccc(Br)c4)C/C=C/C[C@@H](Cc4cccc(Br)c4)C(=O)O[C@H]3[C@@H](OC)O[C@@H]2CO)cc1 here?
A: Its z-score is -0.868.

Q: Which z-score does the source give for [N-]=[N+]=NCc1ccccc1[C@H]1OC(c2ccc(OCCCO)cc2)=N[C@@]1(CCS(=O)(=O)c1ccccc1)C(=O)NCc1ccccc1 here?
A: Its z-score is 1.18.

Q: With COc1cc(NN2C(C(O)C3CCCCC3)C=CC3C(=O)N(C)C(=O)C32)cc(OC)c1OC (configuration not stated) as the molecule, how does the z-score read?
A: Its z-score is -0.721.

Q: For O=C1[C@@H]2[C@@H](CC(COc3ccccc3)=C3[C@@H](CCc4ccccc4)OB(O)C[C@@H]32)C(=O)N1Cc1ccccc1, which z-score is on record?
A: Its z-score is -0.665.

Q: For O=C1OCCC=C[C@H]2OC34C=CCN(c5ccc(Cl)cc5)C(=O)[C@H]3N(CCCCCCO)C(=O)[C@@H]4C12 (some centres not stated), which z-score is on record?
A: Its z-score is 0.546.

Q: For CCOC(=O)C[C@H]1[C@H](OC(=O)c2ccccc2-c2ccccc2)[C@@H](NC(=O)c2ccc3ccccc3n2)c2cc(OCCCO)ccc2N1C(=O)c1ccccc1, which z-score is on record?
A: The z-score was -0.412.

Q: Which z-score does the source give for COC(=O)[C@@]1(Cc2ccc(OC)cc2)[C@H]2c3cc(C(=O)N4CCCC4)n(Cc4ccc(S(C)(=O)=O)cc4)c3C[C@H]2CN1C(=O)c1ccccc1 here?
A: The z-score was -0.707.

Q: For C=C[C@@H](C)[C@@H](OC(=O)Nc1ccc(SC)cc1)c1ccc(OCCO)cc1, which z-score is on record?
A: The z-score was 0.627.

Q: Which z-score does the source give for NCCCCCNC(=O)[C@@H]1C[C@@H]2C(=O)N3CCC[C@H]3C(=O)N2[C@@H]1c1ccc(O)cc1 here?
A: Its z-score is -0.448.

Q: For O=C1OCCC/C=C\[C@H]2OC34C=CCN(c5ccc6ccccc6c5)C(=O)[C@H]3N(CCCO)C(=O)[C@@H]4C12 (some centres not stated), which z-score is on record?
A: Its z-score is -0.408.

Q: Which z-score does the source give for CC(=O)NCCCC[C@@H]1NC(=O)[C@@H]2C[C@H](C(=O)NCCCCCCN)[C@H](c3cccc(OCCO)c3)N2C1=O here?
A: Its z-score is -0.55.

Q: Which z-score does the source give for COCCOC(=O)N1C(=O)[C@@]2(c3cc(C#CCNC(N)=O)ccc31)[C@H](c1ccc(OCCO)cc1)N1[C@H](c3ccccc3)[C@H](c3ccccc3)OC(=O)[C@H]1[C@@H]2C(N)=O here?
A: The z-score was -0.373.
